Rows were chosen to be rich in hits. Some 9.4% of all compounds tested hit in one or more screens of this group.
SMN2 splice enh: increases expression of the SMN2 splice variant | HEK293 SMN2-luciferase splicing reporter, luminescence, 30-36 h | actives 2.8% (n = 210,000) | Potency, µM (titrated, usually from 46.1 µM), hits mostly activators | AID 1458; further: nearly all actives have a fitted effect of over 55% in size
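HEK293 cells carry an SMN2 minigene-luciferase reporter in which exon 7 inclusion puts luciferase in frame. Cells were seeded at 2000 cells/well, attached for 10-12 hours, then exposed to compounds for 30-36 hours at 37C before ONE-Glo luminescence.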
FLuc modulator: inhibits or activates purified firefly luciferase, miR-21 counter-screen | P08659 | purified FLuc, Km substrates, luminescence inhibition | Potency, µM (titrated, usually from 57.5 µM), usual class: inhibitors | actives 6.9% (n = 360,000) | AID 588342; further: nearly all actives have a fitted effect of over 55% in size
Target sequence (P08659 whole entry, looked up): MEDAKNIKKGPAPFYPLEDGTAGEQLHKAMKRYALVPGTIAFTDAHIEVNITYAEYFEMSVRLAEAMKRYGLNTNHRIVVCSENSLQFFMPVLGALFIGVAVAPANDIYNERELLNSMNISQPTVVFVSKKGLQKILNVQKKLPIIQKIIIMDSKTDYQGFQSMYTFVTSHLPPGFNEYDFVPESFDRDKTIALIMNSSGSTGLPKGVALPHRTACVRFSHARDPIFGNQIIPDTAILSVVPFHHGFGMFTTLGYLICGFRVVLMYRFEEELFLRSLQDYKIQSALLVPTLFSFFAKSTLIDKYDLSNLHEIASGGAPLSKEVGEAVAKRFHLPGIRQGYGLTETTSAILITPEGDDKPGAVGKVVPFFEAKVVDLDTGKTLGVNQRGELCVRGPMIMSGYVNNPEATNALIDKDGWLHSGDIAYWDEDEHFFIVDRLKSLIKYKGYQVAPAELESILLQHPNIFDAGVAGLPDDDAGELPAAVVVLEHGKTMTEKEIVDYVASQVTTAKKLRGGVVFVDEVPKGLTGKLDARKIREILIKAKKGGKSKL
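Purified P. pyralis luciferase, 10 nM final, with Km-level 10 uM D-luciferin and 10 uM ATP in 50 mM Tris acetate pH 7.5, 10 mM Mg acetate, 0.01% Tween-20, 0.05% BSA; 6-point qHTS titration about 60 µM downward; luminescence read.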
ELG1 genotoxic: inducers of genotoxicity in HEK293T ELG1-luciferase cells. HEK293T ELG1-luciferase reporter, luminescence, 16 h. actives 1.3% (n = 330,000). AID 504466. Potency, µM (highest dose often 46 µM), actives largely listed as activators; further: nearly all actives have a fitted effect of over 60% in size
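ELG1-luciferase HEK293T cells, 2,000/well; compound pinned in; 16 hr, 37 °C, 5% CO2; ONE-Glo, 30 min RT; luminescence on CCD imager.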
Rab9 promoter act: Rab9 promoter activation; Potency, µM (highest dose often 9.22 µM), usual class: activators; AID 485297; actives 2.8% (n = 320,000); Huh7 Rab9 promoter-luciferase reporter, luminescence, 24 h; further: nearly all actives have a fitted effect of over 60% in size
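Luminescence read-out: Huh7 cells stably expressing Rab9-luciferase, treated 24 h with compound at 37 °C, then lysed with luciferase reagent for 10 min at ambient before reading.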
NPC1 prom act: activates the NPC1 promoter | Huh7 NPC1 promoter luciferase reporter, 24 h | Potency, µM (titrated, usually from 9.22 µM), actives largely listed as activators | actives 2.4% (n = 320,000) | AID 485313; further: nearly all actives have a fitted effect of over 60% in size
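Luminescence read-out of NPC1 promoter-driven luciferase in stably transfected Huh7 cells; compounds delivered in DMSO and left 24 h at 37C, 5% CO2, qHTS titration format.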
ELG1 DNA repair: ELG1-dependent DNA repair inhibition; HEK293T ELG1-luciferase reporter, luminescence, 16 h; DNA damage induced by 5-fluorouridine; Potency, µM (series often up to 46.1 µM), usual class: inhibitors; actives 2.3% (n = 330,000); AID 504467; further: nearly all actives have a fitted effect of over 55% in size
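5-Fluorouridine DNA damage + compound/DMSO, 2,000 cells/well, 16 h, 37 °C/5% CO2. ONE-Glo, 30 min RT, luminescence. Readout = decrease in reporter signal.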
Hits are given with their value; [ ] = dose if it differs, or a comment. The call rests on the fitted dose curve; in most records, active means well fitted curve in the direction sought with a large enough effect; inconclusive means small, poorly fitted or top-dose-only effect, or another doubt; inactive means no such curve, though single readings can be large; an effect the other way counts as inactive or inconclusive.

COc1c(C)cc(C(=O)C2CCCN(C(=O)c3ccc4[nH]ccc4c3)C2)cc1C (centres undefined) was read as FLuc modulator inactive, ELG1 genotoxic inactive, Rab9 promoter act inactive, NPC1 prom act inactive and ELG1 DNA repair inconclusive.
`CCOc1cc(/C=N/NC(=O)c2nn(C)cc2Br)ccc1OCc1ccccc1Cl` gave SMN2 splice enh inactive, FLuc modulator inconclusive, ELG1 genotoxic inactive, Rab9 promoter act inactive, NPC1 prom act inactive and ELG1 DNA repair inconclusive.
Screening COc1cccc(CN2CCN(C(=O)c3cccc4ccccc34)CC2)c1OC returned SMN2 splice enh inactive, FLuc modulator inactive, ELG1 genotoxic inactive, Rab9 promoter act inactive, NPC1 prom act inactive and ELG1 DNA repair inconclusive.
CCc1ccc(NC(=O)C(NS(=O)(=O)c2cccs2)C(C)C)cc1 (centres undefined) was read as SMN2 splice enh inactive and FLuc modulator inactive.
Screening O=C(NCc1ccccc1)c1cc(-c2cccs2)on1 returned SMN2 splice enh inactive, FLuc modulator inconclusive, ELG1 genotoxic inactive, Rab9 promoter act inconclusive, NPC1 prom act inconclusive and ELG1 DNA repair inconclusive.
For c1ccc2oc(-c3ccn[nH]3)cc2c1 the results were FLuc modulator 8.5µM, ELG1 genotoxic inconclusive, Rab9 promoter act 3.2µM, NPC1 prom act 2.8µM and ELG1 DNA repair inconclusive.
`Cc1ccc2nc(CCCc3nc4ccc(C)cc4[nH]3)[nH]c2c1` gave FLuc modulator inconclusive, ELG1 genotoxic inactive, Rab9 promoter act inactive, NPC1 prom act inactive and ELG1 DNA repair inconclusive.
Screening CCCc1cc(C(=O)Nc2ccc(C)cc2)no1 returned SMN2 splice enh inactive, FLuc modulator 3.4µM, ELG1 genotoxic inconclusive, Rab9 promoter act 4.5µM, NPC1 prom act inconclusive and ELG1 DNA repair inconclusive.
Screening Cc1ccccc1C(=O)N1CCN(CCc2ccccn2)CC1 returned FLuc modulator inactive.
Cc1cccc(C(=O)N=c2sccn2C)c1[N+](=O)[O-] was read as FLuc modulator 15µM, ELG1 genotoxic 10µM, Rab9 promoter act inconclusive, NPC1 prom act 2.8µM and ELG1 DNA repair inconclusive.
For CCN(CC)C(=O)c1csc(Nc2ccc(C)cc2)n1 the results were FLuc modulator inconclusive, ELG1 genotoxic inactive, Rab9 promoter act inactive, NPC1 prom act inactive and ELG1 DNA repair inactive.
Screening O=C1/C(=C/c2ccc(Cl)cc2)NC(=S)N1Cc1cccnc1 returned FLuc modulator inactive, ELG1 genotoxic inactive, Rab9 promoter act inactive, NPC1 prom act inactive and ELG1 DNA repair inactive.
`O=C(/C=C/Nc1ccccc1)c1ccc(Cl)cc1Cl` gave FLuc modulator 0.379µM, ELG1 genotoxic 0.92µM, Rab9 promoter act 0.501µM, NPC1 prom act 0.355µM and ELG1 DNA repair inconclusive.
Screening O=C(Nc1ccccc1C(=O)N/N=C/c1ccncc1)c1ccccc1 returned FLuc modulator 1.9µM, ELG1 genotoxic inactive, Rab9 promoter act inconclusive, NPC1 prom act inconclusive and ELG1 DNA repair inconclusive.
For O=C(CCNC(=O)c1ccccc1Cl)NCCCSc1ccccc1 the results were FLuc modulator inactive, ELG1 genotoxic inactive, Rab9 promoter act inactive, NPC1 prom act inactive and ELG1 DNA repair inactive.
C/C(=N\NC(=O)c1cc(O)ccc1O)c1cccc(NC(=O)c2ccc(Cl)cc2)c1 was read as FLuc modulator 1.1µM, ELG1 genotoxic inactive, Rab9 promoter act inactive, NPC1 prom act inconclusive and ELG1 DNA repair inconclusive.
For COc1ccc(/C=N/OCC(=O)N=Nc2c(O)[nH]c3ccc(Br)cc23)cc1OC the results were SMN2 splice enh inactive, FLuc modulator inactive, ELG1 genotoxic inactive, Rab9 promoter act inactive, NPC1 prom act inactive and ELG1 DNA repair 13µM.
For COc1cccc(/C=N/Nc2nccnc2Cl)c1O the results were SMN2 splice enh inactive, FLuc modulator 2.7µM, ELG1 genotoxic 2.6µM, Rab9 promoter act inactive, NPC1 prom act inactive and ELG1 DNA repair inconclusive.
Screening CCCc1nnc(NC(=O)CCC(=O)NCc2ccccc2Cl)s1 returned FLuc modulator inactive, ELG1 genotoxic inactive, Rab9 promoter act inactive, NPC1 prom act inactive and ELG1 DNA repair inconclusive.
COc1ccc(NC(=O)c2nnn(CC(=O)Nc3ccc4c(c3)OCO4)c2N)c(OC)c1 was read as FLuc modulator 1.9µM, ELG1 genotoxic inactive[9.26 µM], Rab9 promoter act inactive, NPC1 prom act inactive and ELG1 DNA repair inconclusive.
Screening Cc1cccc(OCCCOc2cccc3cccnc23)c1C returned SMN2 splice enh inactive, FLuc modulator inconclusive, ELG1 genotoxic inactive, Rab9 promoter act inactive, NPC1 prom act inactive and ELG1 DNA repair inactive.
`Cc1ccc(-n2ncc3c(NC4CCCCCC4)ncnc32)cc1` gave FLuc modulator 0.95µM.
Screening O=c1[nH]c(SCc2nc3c(cnn3-c3ccccc3)c(=O)[nH]2)nc2ccccc12 returned SMN2 splice enh 18µM, FLuc modulator inconclusive, ELG1 genotoxic inactive, Rab9 promoter act 2µM, NPC1 prom act inconclusive and ELG1 DNA repair inconclusive.
Screening COc1ccc(Nc2nc(N)c3ccccc3n2)c(OC)c1 returned FLuc modulator 7.6µM, ELG1 genotoxic inconclusive, Rab9 promoter act 4.5µM, NPC1 prom act 3.5µM and ELG1 DNA repair inconclusive.
For CC(=O)N(C)c1ccc(NC(=O)/C=C/c2ccccc2Cl)cc1 the results were SMN2 splice enh inactive, FLuc modulator 6µM, ELG1 genotoxic inconclusive, Rab9 promoter act inconclusive, NPC1 prom act inactive and ELG1 DNA repair inconclusive.
Screening O=C(C#Cc1ccccc1)Nc1ccc(F)cc1 returned FLuc modulator 12µM, ELG1 genotoxic inactive, Rab9 promoter act inactive, NPC1 prom act inactive and ELG1 DNA repair inconclusive.
CC(C)c1ccc(/C=C/C(=O)N2CCOCC2)cc1 was read as FLuc modulator 9.53µM, ELG1 genotoxic inconclusive, Rab9 promoter act 2.51µM, NPC1 prom act 3.16µM and ELG1 DNA repair inconclusive.
For COc1cc(/C=N/NC(=O)C2=NNC(=O)C2C)ccc1O (centres undefined) the results were FLuc modulator inconclusive, ELG1 genotoxic inactive, Rab9 promoter act inactive, NPC1 prom act inactive and ELG1 DNA repair inactive.
Screening CC(=O)c1ccc(OCc2cc(C(=O)NC(C)Cc3ccccn3)no2)cc1 (centres undefined) returned FLuc modulator inactive, ELG1 genotoxic inactive, Rab9 promoter act inactive, NPC1 prom act inactive and ELG1 DNA repair inactive.

High-throughput results from PubChem BioAssay.
